In paper PMC5540273 (PLoS ONE, 2017) one finds Kd data, which are given here for 15 compounds.

One may read the Kd as the constant that tells how readily two partners part at equilibrium. Higher therefore signals lower affinity.

Molecules are shown by their SMILES.
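Note: kd values determined as follow-up on hits from a single-replicate KINOMEscan panel screen.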

The test system of the first experiment is BRSK2.
In the case of `Cc1ccccc1Cn1ccn2c(=O)cc(N3CCOCC3)nc12` [GSK2269905], the Kd is over 10 µM.

In turn, `c1ccc(-c2ccnc3[nH]ccc23)cc1` [SB-693578] had an equilibrium dissociation constant (Kd) of over 10 µM.

As for `O=c1cc(N2CCOCC2)nc2n(Cc3ccccc3F)ccn12` [GSK2297428], the Kd is over 10 µM.

Take `COc1cccc(NC(=O)Nc2ccc(C)c(-c3ccc(C(=O)Nc4ccncc4)cc3)c2)c1` [GSK1398474]: the Kd is over 10 µM.

With `COc1ccc(-c2coc3ccc(-c4nnc(C)o4)cc23)cc1`, the Kd was over 10 µM.

The test system of a further experiment is BUB1.
`COc1ccc2cc(-c3nc(-c4ccccc4C(C)C)[nH]c3-c3ccncc3)ccc2c1` [SB-660566] registered a Kd of 0.47 µM. In other words, the sub-micromolar range.

Take `COc1cc2ncnc(Nc3cccc(Br)c3)c2cc1OC.Cl` [GI230329]: the affinity, expressed as Kd, was 0.13 µM.

Compound `CSc1ccc(-c2nc3n(c2-c2ccncc2)CCC3)cc1` [SKF-105561] yielded a Kd of 0.26 µM.

`Fc1ccc(-c2nc[nH]c2-c2ccncc2)cc1` [SB-217360] showed a Kd of 0.89 µM.

In the case of `CS(=O)(=O)Cc1ccc(Nc2nccc(-c3c(-c4cccc(NC(=O)C5CCCCC5)c4)nn4ncccc34)n2)cc1` [GSK350559], the equilibrium dissociation constant (Kd) was 0.029 µM.

For `CCCCc1nn2ncccc2c1-c1ccnc(NC2CC2)n1` [GW684374], binding was put at a Kd of 3.3 µM.

Another experiment deals with CAMK2A.
For `Cc1ccc(NC(=O)c2ccc(Cl)cc2)cc1-c1ccc(C(=O)Nc2ccncc2)cc1` [GSK1398467], the equilibrium dissociation constant (Kd) was over 10 µM.

Consider `CNc1nc(-c2ccc3c(N)n[nH]c3c2)cc(N2C[C@@H](C(=O)Nc3ccccc3)CC[C@H]2C)n1` [GSK2298859], for which the dissociation constant Kd was over 10 µM.

Compound `O=C(Nc1n[nH]c2nc(-c3cccs3)c(Br)cc12)C1CC1` [SB-735297] returned a dissociation constant Kd of over 10 µM.

For the compound `COC(=O)c1cccc(NC(=O)NC2CCN(c3ccnc(Nc4ccc(OC)cc4)n3)C2)c1` (stereo not shown) [GSK1379746], the Kd is over 10 µM.

Another experiment concerns CAMK2B.
`Cc1ccc(NC(=O)c2ccc(Cl)cc2)cc1-c1ccc(C(=O)Nc2ccncc2)cc1` [GSK1398467] displayed a Kd of over 10 µM.

Consider `CNc1nc(-c2ccc3c(N)n[nH]c3c2)cc(N2C[C@@H](C(=O)Nc3ccccc3)CC[C@H]2C)n1` [GSK2298859], for which the Kd was over 10 µM.

Turning to `O=C(Nc1n[nH]c2nc(-c3cccs3)c(Br)cc12)C1CC1` [SB-735297], the Kd is over 10 µM.

The compound `COC(=O)c1cccc(NC(=O)NC2CCN(c3ccnc(Nc4ccc(OC)cc4)n3)C2)c1` (stereo not shown) [GSK1379746] displayed a Kd of over 10 µM.
